From PubChem
Cardio protect: myocardial damage modulation in H9c2 cells | H9c2 cardiomyocytes, H2O2 injury protection, ATPLite, 2 h | protection from H2O2 cell death, % at 20 µM | 360,000 tested, 0.63% active | AID 588492;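 active = compounds giving at least 50% protection of heart cells from peroxide-induced death in the single-dose screen, raw or plate-pattern-corrected value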;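 also: 0% = DMSO wells with peroxide and 100% = DMSO wells without peroxide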
Neddylation inh: cullin neddylation inhibition; P61081+Q13564; TR-FRET cullin neddylation, biochemical; inhibition, % at 25 µM; 360,000 tested, 0.58% active; AID 651699; in the data active = inhibition above about 36%
HDAC3 inhib: blocks human histone deacetylase 3; recombinant HDAC3, fluorogenic peptide/trypsin coupled, fluorescence; inhibition, % at 8.3 µM; 320,000 tested, 0.15% active; AID 2718; in the data active = inhibition above about 26%, passing the limit was not always enough; inconclusive = no clear call, values can overlap the other calls
Target sequence (O15379 whole entry, looked up): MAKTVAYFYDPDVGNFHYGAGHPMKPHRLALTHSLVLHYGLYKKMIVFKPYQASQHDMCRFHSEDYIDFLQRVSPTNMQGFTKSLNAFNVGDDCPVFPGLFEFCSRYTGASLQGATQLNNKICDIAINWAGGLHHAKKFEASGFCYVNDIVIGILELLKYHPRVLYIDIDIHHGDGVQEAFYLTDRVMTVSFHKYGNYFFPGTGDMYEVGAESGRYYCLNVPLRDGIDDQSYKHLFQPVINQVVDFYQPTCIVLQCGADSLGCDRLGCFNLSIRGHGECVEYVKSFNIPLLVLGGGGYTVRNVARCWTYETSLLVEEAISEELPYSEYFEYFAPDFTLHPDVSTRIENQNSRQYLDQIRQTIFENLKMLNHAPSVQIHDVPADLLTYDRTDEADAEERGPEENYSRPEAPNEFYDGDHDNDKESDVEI
GRK2 aptamer HTS: blocks RNA aptamer binding to human GRK2; 330,000 tested, 0.59% active; inhibition of aptamer binding, % at 10 µM; bead flow cytometry, FAM-aptamer displacement from GRK2;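 active = inhibition of aptamer binding above 40%, roughly 3 SD of noise, on plates passing a quality check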;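 also: median bead fluorescence of bound FAM aptamer so fluorescent compounds give negative values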
GRK2 inh confirm: confirmation of human GRK2 inhibitors displacing RNA aptamer; shares compounds with GRK2 aptamer HTS; bead-bound GRK2, FAM-aptamer displacement, flow cytometry; aptamer displacement, % at 10 µM; 2,000 tested, 4% active; AID 504451;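 active = aptamer displacement above 40%, near three times the noise of non-fluorescent compounds, on plates passing quality checks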;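 also: negative values mostly reflect intrinsic compound fluorescence rather than true enhancement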
FAM quench CP1: counter-screen for GRK2 aptamer inhibitors: fluorescent aptamer quenchers; 2,000 tested, under 10 active; shares compounds with GRK2 aptamer HTS; Carboxyfluorescein RNA aptamer on beads, flow cytometry quenching; active compounds read low; AID 504580; fluorescence response (% of DMSO), % at 10 µM;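 active = compounds that quench the bead-bound fluorescent RNA probe, cutting fluorescence to under half of the solvent control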;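 also: counterscreen run without GRK2 so only probe quenching by compound is measured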
GRK2 CP2: confirmation of human GRK2 inhibitors binding RNA aptamer site. 360 tested, under 10 active. AID 504782. bead-bound GRK2, FAM-aptamer displacement, flow cytometry. inhibition of aptamer binding, % at 10 µM. shares compounds with GRK2 aptamer HTS;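 active = inhibition of aptamer binding above 40%, about triple the noise seen with nonglowing compounds, on plates passing quality control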;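 also: negative values mostly come from compounds that fluoresce themselves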
FAM quench CP2: counter-screen for GRK2 binding hits: quenchers of fluorescent RNA aptamer | 360 tested, under 10 active | fluorescence response vs DMSO, % at 10 µM | AID 588494 | carboxyfluorescein RNA aptamer beads, flow cytometry quenching; active compounds read low | shares compounds with GRK2 aptamer HTS;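 active = response vs DMSO under 50%, meaning signal dropped by over half, treated as fluorescence quencher; inconclusive = no clear call, values can overlap the other calls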;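 also: labelled aptamer on streptavidin beads without GRK2 as a quench counter-screen; 100% = bead fluorescence of DMSO wells and lower means quenching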
* marks the source's active call; other numbers are inactive results; ? = inconclusive; nt = no result shown. Only some compounds are listed: those with a hit (about 1.8% of all), similar ones and a draw of the others.

SMILES	Cardio protect	Neddylation inh	HDAC3 inhib	GRK2 aptamer HTS	GRK2 inh confirm	FAM quench CP1	others
CSc1ccc(Cl)c(C(=O)N2CCN(c3ncccn3)CC2)c1	-1	21	-3	43*	nt	nt	GRK2 CP2=9;FAM quench CP2=101
O=C(NCC1CCCO1)C1CC1(c1ccccc1)c1ccccc1 (stereo unspecified)	1	6	-2	1	nt	nt
COc1ccc(NC(=O)CCS(=O)(=O)c2ccc(OC)cc2)cc1	-8	10	-2	0	nt	nt
Cc1cc(C(=O)COc2ccc(C#N)cc2)c(C)n1CC1CCCO1 (stereo unspecified)	-12	1	-9	0	nt	nt
C[C@@H]1NC(=O)OC1c1ccco1 (stereo partly specified)	14	-1	2	76*	5	99
Cc1ccc(C)c(N2CCN(C(=O)Nc3ccc4c(c3)N(C)C(=O)CS4)CC2)c1	-6	-6	-6	3	nt	nt
Cc1cc(Cl)cc(C)c1OCCn1ccnc1	-2	1	2	42*	nt	nt	GRK2 CP2=-23;FAM quench CP2=100
C/C(=N/NC(=O)c1cccs1)c1cccc(N)c1	35	-1	3	1	nt	nt
CNC(=O)C1Cc2ccccc2CN1S(=O)(=O)c1ccc(OC)c(OC)c1 (stereo unspecified)	2	-6	1	1	nt	nt
CCC(=O)Nc1cccc(C2=NOC3(C2)C[C@H](C(N)=O)N(C(=O)CC#N)C3)c1 (stereo partly specified)	3	5	0	0	nt	nt	GRK2 CP2=-35;FAM quench CP2=101
Cc1ccc(-n2cc(-c3ccccc3)c3c(N4CCN(C)CC4)ncnc32)cc1	8	35	1	1	nt	nt
CC1(C)CC(=O)C2=C(C1)NC1=C(C(=O)c3ccccc31)C2c1ccccc1 (stereo unspecified)	6	-41	nt	3	nt	nt
COc1ccc(CCC(=O)Nc2ccc(Cn3ccnc3)cc2)cc1	4	-2	1	0	nt	nt
Cc1[nH]c2ccccc2c1C(=O)COC(=O)Cn1c(C(F)(F)F)nc2ccccc21	38	-7	11	0	nt	nt
OCCSc1nc(N2CCOCC2)nc(N2CCOCC2)n1	-1	5	1	40	3	97
O=C(CNc1cccc(F)c1)N1CCc2ccccc2C1	-1	2	3	51*	nt	nt	GRK2 CP2=25;FAM quench CP2=102
O=C(c1ccccc1)n1c(=S)nc2ccccn21	-26	1	-9	0	nt	nt
O=C(Nc1ccc2c(c1)C(=O)OC2)c1ccc(Cl)cc1	4	-22	-6	7	nt	nt
Cc1ccc(OCC(=O)Nc2ccc(N3CCN(S(C)(=O)=O)CC3)cc2)cc1C	7	-3	-4	2	nt	nt
Cc1ccccc1C(=O)NCCc1nnc(SCC(=O)Nc2nc(-c3ccccc3)cs2)n1C	11	-26	-2	55*	-2	96
COc1ccc(CCN2CC(C(=O)NCCCc3ccncc3)CCC2=O)cc1 (stereo unspecified)	1	4	nt	nt	nt	nt
CCOC(=O)C1(CCc2ccccc2)CCN(C(=O)CN2C(=O)CSC2=O)CC1	-1	-6	-3	92*	-5	99
O=C(O)CCNc1ccc(NCCC(=O)O)c2c1C(=O)c1ccccc1C2=O	-7	-50	2	42*	31	90
O=C(COC(=O)c1ccc(Br)o1)c1ccc(S(=O)(=O)N2CCCCC2)cc1	3	-11	-1	1	nt	nt
O=C(O)c1cccc(-c2ccc(/C=c3/sc4nc5ccccc5n4c3=O)o2)c1	12	0	3	50*	12	97
COc1ccc(-c2ncccc2O)cc1	2	nt	-14	0	nt	nt
